Measurements taken from PubChem BioAssay AID1159580 (chemical genetic matrix, 2015).
Hit rate of the full screen: of about 5,500 compounds, about 2,000 (36%) were called active. Not shown: some 18% with an inconclusive outcome. No stated cut-off is given here; in the data, active means normalized growth mostly below about 0.91 (no sharp cut-off); inconclusive means no clear call, values can overlap the other calls; inactive means mostly above about 0.92. The list shows a part of the results.

Test: chemical genetic growth profiling, strain panel (AID 1159580);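 further: tested at 20 µM; growth read once vehicle control cultures reached saturation at 30 °C; 1 = growth at the plate median or of vehicle wells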
Settings: growth OD

Measured: normalized growth

O=c1[nH]cc(F)c(=O)[nH]1
active: S. cerevisiae deletion strains, locus YNL128W, strain TEP1, stronger effect = lower value 0.784 | S. cerevisiae deletion strains, locus YNL183C, strain NPR1, stronger effect = lower value 0.611 | S. cerevisiae deletion strains, locus YNL209W, strain ssb2, stronger effect = lower value 0.647 | S. cerevisiae deletion strains, locus YNL233W, strain BNI4, stronger effect = lower value 0.843 | S. cerevisiae deletion strains, locus YNL248C, strain rpa49, stronger effect = lower value 0.346 | S. cerevisiae deletion strains, locus YNL250W, strain rad50, stronger effect = lower value 0.848 | S. cerevisiae deletion strains, locus YNL271C, strain bni1, stronger effect = lower value 0.811 | S. cerevisiae deletion strains, locus YNL298W, strain CLA4, stronger effect = lower value 0.905 | S. cerevisiae deletion strains, locus YNL307C, strain MCK1, stronger effect = lower value 0.756 | S. cerevisiae deletion strains, locus YNL322C, strain KRE1 (second series), stronger effect = lower value 0.65 | S. cerevisiae deletion strains, locus YNR049C, strain mso1, stronger effect = lower value 0.647 | S. cerevisiae deletion strains, locus YNR052C, strain pop2, stronger effect = lower value 0.909 | S. cerevisiae deletion strains, locus YOL012C, strain htz1 2.56 [resistant] | S. cerevisiae deletion strains, locus YOL147C, strain pex11, stronger effect = lower value 0.796 | S. cerevisiae deletion strains, locus YOR001W, strain rrp6, stronger effect = lower value 0.193 | S. cerevisiae deletion strains, locus YOR069W, strain VPS5, stronger effect = lower value 0.858 | S. cerevisiae deletion strains, locus YOR070C, strain gyp1, stronger effect = lower value 0.622 | S. cerevisiae deletion strains, locus YOR080W, strain dia2, stronger effect = lower value 0.809 | S. cerevisiae deletion strains, locus YOR083W, strain WHI5, stronger effect = lower value 0.686 | S. cerevisiae deletion strains, locus YOR106W, strain vam3, stronger effect = lower value 0.394 | S. cerevisiae deletion strains, locus YOR136W, strain idh2, stronger effect = lower value 0.902 | S. cerevisiae deletion strains, locus YOR184W, strain ser1, stronger effect = lower value 0.561 | S. cerevisiae deletion strains, locus YOR231W, strain MKK1, stronger effect = lower value 0.549 | S. cerevisiae deletion strains, locus YOR265W, strain rbl2, stronger effect = lower value 0.654 | S. cerevisiae deletion strains, locus YOR270C, strain vph1, stronger effect = lower value 0.397 | S. cerevisiae deletion strains, locus YOR290C, strain snf2, stronger effect = lower value 0.415 | S. cerevisiae deletion strains, locus YPL051W, strain arl3, stronger effect = lower value 0.598 | S. cerevisiae deletion strains, locus YPL078C, strain atp4, stronger effect = lower value 0.482 | S. cerevisiae deletion strains, locus YPL106C, strain sse1, stronger effect = lower value 0.709 | S. cerevisiae deletion strains, locus YPL240C, strain hsp82, stronger effect = lower value 0.671 | S. cerevisiae deletion strains, locus YPL256C, strain CLN2, stronger effect = lower value 0.714 | S. cerevisiae deletion strains, locus YPR167C, strain met16, stronger effect = lower value 0.831 | S. cerevisiae deletion strains, strain wtn01, stronger effect = lower value 0.635 | S. cerevisiae strains, strain wild type, stronger effect = lower value 0.776
inactive: S. cerevisiae deletion strains, locus YNL175C, strain NOP13, stronger effect = lower value 1.03 | S. cerevisiae deletion strains, locus YNL197C, strain WHI3, stronger effect = lower value 1.01 | S. cerevisiae deletion strains, locus YNL224C, strain SQS1, stronger effect = lower value 0.929 | S. cerevisiae deletion strains, locus YOR061W, strain CKA2, stronger effect = lower value 0.947 | S. cerevisiae deletion strains, locus YOR083W, strain WHI5 (second series), stronger effect = lower value 1.03 | S. cerevisiae deletion strains, locus YOR144C, strain elg1, stronger effect = lower value 0.999 | S. cerevisiae deletion strains, locus YOR316C, strain cot1, stronger effect = lower value 0.958 | S. cerevisiae deletion strains, locus YPL055C, strain LGE1, stronger effect = lower value 0.955 | S. cerevisiae deletion strains, locus YPL241C, strain CIN2, stronger effect = lower value 1.03 | S. cerevisiae deletion strains, locus YPR119W, strain clb2, stronger effect = lower value 1.03 | S. cerevisiae deletion strains, locus YPR141C, strain kar3, stronger effect = lower value 1.03 | S. cerevisiae deletion strains, locus YPR163C, strain tif3, stronger effect = lower value 0.981
